The entries come from a sample that favours hits as a whole.
Pf apPOL inh = Pf-apPOL DNA polymerase inhibition; inhibition, % at 10 µM; actives 0.25% (n = 210,000); Recombinant Pf-apPOL, molecular beacon fluorescence, 1.5 h
mHTT-CaM PPI inh = mHTT-calmodulin interaction abrogation | inhibition, % at 15 µM | P42858 | actives 3.6% (n = 190,000) | AlphaScreen His-mHTT/GST-CaM binding, luminescence;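 further: 0% = both proteins with DMSO and 100% = one protein alone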
Starred values were filed as active, the others as inactive; · = not tested or not shown. No stated cut-off is given here; in the data, active means inhibition above about 50%; inactive means the rest.

SMILES | Pf apPOL inh | mHTT-CaM PPI inh
CCCc1noc(-c2cccnc2N2CCCN(C(=O)c3cc(F)cc(F)c3)CC2)n1 | -3 | -8
Cc1nccn1-c1ccc(CNC(=O)C(C)C)cc1 | 3 | 3
O=C(CN1C(=O)S/C(=C\c2c(Cl)cccc2Cl)C1=O)Nc1cc([N+](=O)[O-])ccc1O | -19 | 61*
O=C(NCCn1ccc2ccccc21)C1(c2ccc(Cl)cc2)CCCC1 | 8 | 83*
Cc1noc(C)c1C1CCCN1Cc1ccccc1O (configuration not stated) | 0 | -6
COc1ccc(NC(=O)N2CCc3[nH]cnc3C2c2ccccn2)cc1OC (configuration not stated) | -7 | 91*
CCc1cc2c(=O)c(-c3nc4ccccc4n3C)c(COCC(=O)O)oc2cc1OC(=O)C(C)(C)C | -3 | 51*
O=S(=O)(O)c1ccc(-c2nnc(-c3ccccn3)nc2-c2ccc(S(=O)(=O)O)o2)o1 | · | 100*
CCCc1ccc(OCC(O)CN2CCN(c3ccc(OC)cc3)CC2)cc1 (configuration not stated) | 1 | 61*
COc1cccc(Oc2coc3cc(OC(=O)C(C)C)ccc3c2=O)c1 | -6 | 31
CCOc1cc(/C=C2\SC(=N)N(c3nccs3)C2=O)ccc1OCCN1CCOCC1 | -3 | 51*
Cc1[nH]c2ccccc2c1C(Nc1nccs1)c1ccc2c(c1)OCO2 (configuration not stated) | 7 | 83*
COc1ccc(CNC(=O)c2c(C)noc2-c2cccnc2)cc1 | -3 | -3
CCN(CC)c1ccc(NC(=O)COc2ccccc2OC)cc1 | -3 | 56*
CCN(CC)c1ccc(/C=C2\N=C(SC)SC2=O)cc1 | -5 | 64*
CC1(C)Oc2ccc(Cl)cc2C2CC(c3ccc(F)cc3)=NN21 (configuration not stated) | -18 | 50
COC(=O)c1ccc(NC(=O)Cc2csc(NC(=O)c3ncccn3)n2)cc1 | 3 | 98*
COc1cccc(CNCc2ccccc2[N+](=O)[O-])c1OC | -3 | 5
O=C(CN1C(=O)C2C3c4ccccc4C(c4ccccc43)C2C1=O)NC1CCCCC1 (configuration not stated) | -2 | 11
COc1ccc(CNc2cc(-c3ccccc3)ccc2OC)cc1O | -5 | 76*
Oc1cccc2ccc(/C=C/c3ccc(F)cc3)nc12 | -3 | 34
CC(C)NC(=O)c1cn(-c2cccc(F)c2)nn1 | 0 | -12
Cc1ccsc1C(=O)Nc1cnc(-c2ccc(Cl)cc2)nc1 | 0 | -12
CCCCNC(=O)c1cnn2c(C)c(Cc3ccc(F)cc3)c(C)nc12 | -4 | 48
COc1cc(/C=C2\C(=O)Nc3ccc(F)cc32)cc(OC)c1OC | -7 | 16
SMILES | Pf apPOL inh | mHTT-CaM PPI inh
C#CCOc1ccc(/C=C2\C(=O)ON=C2C)cc1OC | -3 | 22
OCCOCCNc1ncnc2c1c(-c1ccccc1)cn2-c1cccc(Cl)c1 | -13 | 54*
O=C(Nc1nc(-c2ccccn2)cs1)c1ccc(S(=O)(=O)N2CCc3ccccc32)cc1 | 2 | 97*
CCN1CCN(c2ncc3c(n2)CCN(Cc2cc(OC)ccc2OC)C3)CC1 | 0 | 48
Cc1ccc(NC(=O)c2cnn3c(C(F)(F)F)cc(-c4ccco4)nc23)c(C)c1 | -3 | 3
Cc1ccc(C(=O)N2CCC(CC(=O)NCc3ccccc3C)CC2)cc1 | -2 | 7
Cc1nc2c(C(=O)NCc3ccc(F)cc3)cnn2c(C)c1Cc1ccccc1 | -7 | 19
CCCc1ccc(Oc2coc3cc(OC)ccc3c2=O)cc1 | -12 | -22
COCCCNC(=O)c1cccc([N+](=O)[O-])c1C | -3 | -4
CCN(Cc1ccccc1)S(=O)(=O)c1ccc(C(=O)Nc2nnc(CSC)o2)cc1 | -13 | 12
CCNC(=O)c1c(NC(=O)c2ccccc2)sc2c1CCCC2 | 1 | -12
NC(=O)COc1ccc(/C=c2\sc3nc(=O)c(Cc4ccccc4)nn3c2=O)cc1 | 0 | 4
CC(C)CC(=O)Nc1ccc2c(c1)C(N1CCOCC1)=Nc1ccccc1O2 | -3 | 12
NC(=O)N1c2ccccc2C=Cc2ccccc21 | 2 | ·
Cc1nc2c(NC(=O)c3ccccn3)cccn2n1 | -14 | 50*
Fc1cccc(-c2noc(-c3ccc(NCc4ccccn4)nc3)n2)c1 | -12 | -3
O=C(Nc1ccc2oc(-c3ccccc3F)nc2c1)c1ccccc1[N+](=O)[O-] | 6 | 25
Cc1ccccc1C(=O)N1CC(C(=O)NCc2ccccn2)C(c2ccccc2)C1 (configuration not stated) | 0 | 8

Assay outcomes as filed in PubChem.
